About 83,000 compounds went through this panel and 20% of them were active in at least one assay; those are over-represented in the sample as a whole.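 Note: values are percent growth. 100 is the growth of untreated cells, values between 100 and 0 indicate rising inhibition; between -100 and 0 indicates cell death.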 Calls of active or inactive are those of the source. How the source made its calls: active means growth percent below 10; inactive means the rest.
Tests used:
Experiment in all cases: NCI-60 one-dose screen, 48 h (100 = growth as untreated, 0 = no growth, -100 = all killed)
Settings in all cases: 10 µM unless noted
RPMI-8226 leukemia = system: RPMI-8226 leukemia
OVCAR-8 ovarian = system: OVCAR-8 ovarian
OVCAR-5 ovarian = system: OVCAR-5 ovarian
OVCAR-4 ovarian = system: OVCAR-4 ovarian
SK-OV-3 ovarian = system: SK-OV-3 ovarian
IGROV1 ovarian = system: IGROV1 ovarian
OVCAR-3 ovarian = system: OVCAR-3 ovarian
HS 578T breast = system: HS 578T breast
NCI/ADR-RES ovarian = system: NCI/ADR-RES ovarian
T-47D breast = system: T-47D breast
BT-549 breast = system: BT-549 breast
MDA-MB-435 melanoma = system: MDA-MB-435 melanoma
SW-620 colon = system: SW-620 colon
MCF7 breast = system: MCF7 breast
HCT-116 colon = system: HCT-116 colon
KM12 colon = system: KM12 colon
HCC-2998 colon = system: HCC-2998 colon

Measured: growth

N#Cc1ccc(Oc2ccc3ccc(=O)oc3c2)cc1
inactive: RPMI-8226 leukemia 81.5% | OVCAR-8 ovarian 87.2% | OVCAR-5 ovarian 104% | OVCAR-4 ovarian 109% | SK-OV-3 ovarian 112% | IGROV1 ovarian 121% | OVCAR-3 ovarian 117% | HS 578T breast 93.4% | NCI/ADR-RES ovarian 107% | T-47D breast 94.5% | BT-549 breast 110% | MDA-MB-435 melanoma 120% | SW-620 colon 96.5% | MCF7 breast 97.3% | HCT-116 colon 91.5% | KM12 colon 96.2%

O=c1c2ccccc2n(CC(O)CN2CCCC2)c2c(Br)cccc12 (configuration not stated)
inactive: RPMI-8226 leukemia 44.9% | OVCAR-8 ovarian 94.1% | OVCAR-5 ovarian 76.3% | OVCAR-4 ovarian 108% | SK-OV-3 ovarian 101% | IGROV1 ovarian 93.3% | OVCAR-3 ovarian 106% | HS 578T breast 98.9% | T-47D breast 93.4% | BT-549 breast 92.2% | MDA-MB-435 melanoma 86.8% | SW-620 colon 94.9% | MCF7 breast 92.9% | HCT-116 colon 90.4% | KM12 colon 94%
active: NCI/ADR-RES ovarian -14.8%

Cc1nn(-c2ccc(-c3ccc(OC(F)(F)F)cc3)cc2)c2nc(-c3ccccc3)nc(N)c12
inactive: RPMI-8226 leukemia 118% | OVCAR-8 ovarian 93% | OVCAR-5 ovarian 98.3% | OVCAR-4 ovarian 102% | SK-OV-3 ovarian 108% | IGROV1 ovarian 99.3% | OVCAR-3 ovarian 107% | HS 578T breast 115% | NCI/ADR-RES ovarian 90.8% | T-47D breast 78.5% | MDA-MB-435 melanoma 102% | SW-620 colon 81.3% | MCF7 breast 94.3% | HCT-116 colon 96.7% | HCC-2998 colon 96.8% | KM12 colon 100%

Cc1cc(Nc2nc(SCc3ccc(C(=O)Nc4ccc(F)cc4N)cc3)nn3cccc23)n[nH]1
active: KM12 colon 7.02%
inactive: RPMI-8226 leukemia 13.1% | OVCAR-8 ovarian 15.4% | OVCAR-5 ovarian 52.3% | OVCAR-4 ovarian 40.8% | SK-OV-3 ovarian 17.9% | IGROV1 ovarian 33.6% | OVCAR-3 ovarian 11.4% | HS 578T breast 37.4% | NCI/ADR-RES ovarian 30.2% | T-47D breast 62.1% | MDA-MB-435 melanoma 12.8% | SW-620 colon 23.9% | MCF7 breast 23.5% | HCT-116 colon 10.1% | HCC-2998 colon 23.9%

O=C1[C@@H](OS(=O)(=O)CC(F)(F)F)[C@H](c2ccc(F)cn2)N1c1cc2c3ccccc3ccc2c2ccccc12
inactive: RPMI-8226 leukemia 25.1% | OVCAR-8 ovarian 78.6% | OVCAR-5 ovarian 104% | OVCAR-4 ovarian 86.3% | SK-OV-3 ovarian 95.8% | IGROV1 ovarian 70% | OVCAR-3 ovarian 49.3% | HS 578T breast 68.3% | NCI/ADR-RES ovarian 72.2% | T-47D breast 84.9% | BT-549 breast 66.2% | MDA-MB-435 melanoma 30.5% | SW-620 colon 47.6% | MCF7 breast 64% | HCT-116 colon 79.3% | KM12 colon 87%

c1ccc(-c2n(Cc3ccc4ccccc4n3)cc[n+]2Cc2ccc3ccccc3c2)cc1
inactive: OVCAR-5 ovarian 22% | OVCAR-4 ovarian 14.3% | HS 578T breast 15.1% | NCI/ADR-RES ovarian 96%
active: RPMI-8226 leukemia -2.59% | OVCAR-8 ovarian 3.17% | SK-OV-3 ovarian -12.4% | IGROV1 ovarian -15.4% | OVCAR-3 ovarian 6.21% | T-47D breast -14.7% | BT-549 breast 3.57% | MDA-MB-435 melanoma 2.12% | SW-620 colon 8.55% | HCC-2998 colon -13.2% | KM12 colon -38.5%

COc1cc(C2=NN(C=O)C(c3cccc(Nc4ccnc5cc(C(F)(F)F)ccc45)c3)C2)cc(OC)c1OC (configuration not stated)
inactive: RPMI-8226 leukemia 27% | OVCAR-8 ovarian 61.9% | OVCAR-5 ovarian 102% | OVCAR-4 ovarian 59.1% | SK-OV-3 ovarian 81.6% | IGROV1 ovarian 67.3% | OVCAR-3 ovarian 54.6% | HS 578T breast 87.5% | NCI/ADR-RES ovarian 55.3% | T-47D breast 43.6% | BT-549 breast 56.1% | MDA-MB-435 melanoma 43.5% | SW-620 colon 64.6% | MCF7 breast 38.4% | HCT-116 colon 58.4% | KM12 colon 59.7%

Cc1cc(NC(=O)CNc2nc(Oc3ccc(F)cc3)nc(-c3ccc(F)cc3)n2)ccc1Cl
inactive: RPMI-8226 leukemia 96.6% | OVCAR-8 ovarian 102% | OVCAR-5 ovarian 103% | OVCAR-4 ovarian 105% | SK-OV-3 ovarian 93.7% | IGROV1 ovarian 106% | OVCAR-3 ovarian 116% | HS 578T breast 85.8% | NCI/ADR-RES ovarian 101% | T-47D breast 91.3% | BT-549 breast 100% | MDA-MB-435 melanoma 105% | SW-620 colon 101% | MCF7 breast 94.8% | HCT-116 colon 82.1% | KM12 colon 103%

COc1ccc(OCC(=O)OC(C)C)cc1
inactive: RPMI-8226 leukemia 106% | OVCAR-8 ovarian 105% | OVCAR-5 ovarian 99.6% | OVCAR-4 ovarian 101% | SK-OV-3 ovarian 112% | IGROV1 ovarian 103% | OVCAR-3 ovarian 99.1% | HS 578T breast 100% | NCI/ADR-RES ovarian 93.3% | T-47D breast 101% | BT-549 breast 109% | MDA-MB-435 melanoma 101% | SW-620 colon 94.4% | MCF7 breast 93.8% | HCT-116 colon 114% | KM12 colon 93.8%

CCOCCc1c(O)nc(SC)[nH]c1=O
inactive: RPMI-8226 leukemia 94.4% | OVCAR-8 ovarian 103% | OVCAR-5 ovarian 87.3% | OVCAR-4 ovarian 108% | SK-OV-3 ovarian 102% | IGROV1 ovarian 100% | OVCAR-3 ovarian 186% | HS 578T breast 92.9% | NCI/ADR-RES ovarian 96.5% | T-47D breast 110% | MDA-MB-435 melanoma 120% | SW-620 colon 90.9% | MCF7 breast 99.7% | HCT-116 colon 100% | HCC-2998 colon 39.4% | KM12 colon 101%

COC(=O)c1ccc2c(c1)NC(=O)[C@@H]1CCCN21
inactive: RPMI-8226 leukemia 96.6% | OVCAR-8 ovarian 97.5% | OVCAR-5 ovarian 112% | OVCAR-4 ovarian 88.4% | SK-OV-3 ovarian 95.2% | IGROV1 ovarian 101% | OVCAR-3 ovarian 102% | HS 578T breast 105% | NCI/ADR-RES ovarian 100% | T-47D breast 86.3% | MDA-MB-435 melanoma 100% | SW-620 colon 96.8% | MCF7 breast 73.9% | HCT-116 colon 93.8% | HCC-2998 colon 109% | KM12 colon 101%

C#C[C@@]1(O)[C@@H](CO)O[C@@H](n2cc(-c3ccco3)c3c(N)ncnc32)[C@@H]1O
active: IGROV1 ovarian -11.6% | T-47D breast -17.2%
inactive: RPMI-8226 leukemia 80.3% | OVCAR-8 ovarian 65.9% | OVCAR-5 ovarian 66.9% | OVCAR-4 ovarian 61.2% | SK-OV-3 ovarian 26.3% | OVCAR-3 ovarian 80.3% | HS 578T breast 49.8% | BT-549 breast 58.5% | MDA-MB-435 melanoma 66.4% | SW-620 colon 63.5% | MCF7 breast 13.9% | HCT-116 colon 68% | HCC-2998 colon 56.4% | KM12 colon 18.2%

CCOC(=O)c1c(C(F)(F)F)n([O-])c2ccc(Cl)cc2[n+]1=O
inactive: SK-OV-3 ovarian 66.6% | HS 578T breast 13.8%
active: RPMI-8226 leukemia -69.8% | OVCAR-8 ovarian -42.6% | OVCAR-5 ovarian -27.8% | OVCAR-4 ovarian -35.3% | IGROV1 ovarian -30.3% | OVCAR-3 ovarian -70.5% | T-47D breast -53% | BT-549 breast -59.6% | MDA-MB-435 melanoma -70.1% | SW-620 colon -64.7% | MCF7 breast -57.6% | HCT-116 colon -62.8% | HCC-2998 colon -90.8% | KM12 colon -78.5%

COc1cc(-c2csc(NC(=O)Nc3ccc(C(F)(F)F)cc3)n2)cc(OC)c1OC
active: RPMI-8226 leukemia -11.5% | OVCAR-8 ovarian 3.06% | SK-OV-3 ovarian -3.3% | OVCAR-3 ovarian 1.73% | HS 578T breast 6.93% | NCI/ADR-RES ovarian -1.59% | T-47D breast -3.68% | MDA-MB-435 melanoma -26.9% | MCF7 breast 0.456% | HCT-116 colon 5.03% | KM12 colon 7.27%
inactive: OVCAR-5 ovarian 33% | OVCAR-4 ovarian 13.4% | IGROV1 ovarian 42.8% | SW-620 colon 14.8% | HCC-2998 colon 19.3%

O=c1[nH]c(-c2cccc(F)c2)cc2cc(F)ccc12
inactive: RPMI-8226 leukemia 22.5% | OVCAR-8 ovarian 30.2% | OVCAR-5 ovarian 48.4% | OVCAR-4 ovarian 63.4% | SK-OV-3 ovarian 26.1% | IGROV1 ovarian 40.1% | HS 578T breast 34.7% | T-47D breast 49.8% | BT-549 breast 66.5% | SW-620 colon 26.9% | MCF7 breast 13.6% | HCT-116 colon 25.4% | HCC-2998 colon 44.6% | KM12 colon 23.6%
active: OVCAR-3 ovarian -11.9% | MDA-MB-435 melanoma -25.5%

COc1cccc(NC(=O)Nc2ccc(Nc3ncnc4[nH]c(C)c(C)c34)cc2)c1
inactive: RPMI-8226 leukemia 90.8% | OVCAR-8 ovarian 91.7% | OVCAR-5 ovarian 114% | OVCAR-4 ovarian 109% | SK-OV-3 ovarian 102% | IGROV1 ovarian 115% | OVCAR-3 ovarian 113% | HS 578T breast 83.9% | NCI/ADR-RES ovarian 107% | T-47D breast 89.8% | MDA-MB-435 melanoma 102% | SW-620 colon 110% | MCF7 breast 91.1% | HCT-116 colon 116% | HCC-2998 colon 115% | KM12 colon 70.6%

C#C[C@@]1(O)[C@@H](CO)O[C@@H](n2ccc3c(N)ncnc32)[C@@H]1O
active: RPMI-8226 leukemia 4.21% | OVCAR-8 ovarian -21.7% | OVCAR-4 ovarian 0.622% | SK-OV-3 ovarian -7.62% | IGROV1 ovarian 4.28% | T-47D breast -34% | BT-549 breast -8.06% | MDA-MB-435 melanoma -28.9% | SW-620 colon 1.33% | MCF7 breast 3.61% | HCT-116 colon 5.2% | HCC-2998 colon -44.2% | KM12 colon 0.307%
inactive: OVCAR-5 ovarian 25.6% | OVCAR-3 ovarian 18.2% | HS 578T breast 51.6%

CNc1cccc2c1C(=O)c1cccc(N)c1C2=O
inactive: RPMI-8226 leukemia 38.9% | OVCAR-8 ovarian 64.5% | OVCAR-5 ovarian 73.8% | OVCAR-4 ovarian 57.6% | SK-OV-3 ovarian 60.5% | IGROV1 ovarian 67.5% | OVCAR-3 ovarian 32.2% | HS 578T breast 19.4% | T-47D breast 45.9% | BT-549 breast 30.8% | MDA-MB-435 melanoma 36.1% | SW-620 colon 63.1% | MCF7 breast 25% | HCT-116 colon 31.5% | HCC-2998 colon 93.9% | KM12 colon 35.8%
